Holding throughout (test): NCI-60 one-dose screen, 48 h (100 = growth as untreated, 0 = no growth, -100 = all killed)
Conditions in all cases: 10 µM unless noted

Assay [1] concerns T-47D breast.
For assay [2], the system named is BT-549 breast.
For assay [3], the system named is MDA-MB-435 melanoma.
Assay [4] has as its system SW-620 colon.
In assay [5] the test system is MCF7 breast.
The test system of assay [6] is HCT-116 colon.
In assay [7] the test system is HCC-2998 colon.
In assay [8] the test system is KM12 colon.

The panel holds about 83,000 compounds, 20% with a hit somewhere; the sample as a whole holds those more often.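 Single-concentration screen, 48 h exposure, 96-well plates. Endpoint: percent growth. Below 10 = active.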 Unmarked numbers belong to inactive results. Activity calls are given as the source filed them.

Take `CCN1C(=O)N(CC)C2Nn3c(s/c(=C\c4ccc(Cl)cc4Cl)c3=O)=NC21` (stereo not drawn): the growth in assay [1] is 76.9%; in assay [2], 38.6%; in assay [3], -40.7% (active); in assay [4], 30.4%; in assay [5], 28.9%; in assay [6] it was 15.2%. For the same compound, the figures for the growth in assay [7] and in assay [8] were 73.9% and 13.1%, respectively.
For `N#Cc1c(-c2cccc(Cl)c2)cc(-c2cccc(Cl)c2)[nH]c1=O`, the growth in assay [1] was 79.2%; in assay [2], 52.4%; in assay [3], 0.951% (active); in assay [4], 50.2%; in assay [5], 53.8%; in assay [6] it was 67.1%. In addition, the growth in assay [7] is 82.6%; in assay [8], 56.1%.
Turning to `CNC(=O)c1cc(Oc2ccc3nc(Nc4ccc(Cl)c(C(F)(F)F)c4)ccc3c2)ccn1`, the growth in assay [1] was 43.5%; in assay [2], 83.1%; in assay [3] it was 52.3%; in assay [4], 104%; in assay [5], 42.7%; in assay [6] it was 45.1%. Also, the figures for the growth in assay [7] and in assay [8] were 65.5% and 52.7%, respectively.
Take `COCCN(C(=O)c1ccc(F)cc1F)c1c(N)n(Cc2ccccc2)c(=O)[nH]c1=O`: the growth in assay [1] is 103%; in assay [2], 135%; in assay [3], 105%; in assay [4], 108%; in assay [5] it was 108%; in assay [6], 102%. In addition, the growth is 106% in assay [7] and 105% in assay [8].
For `N#CCN1C(=O)C2C3=C(CCCC3)SC2N=C1CN1CCCC1` (stereo not drawn), the growth in assay [1] was 97.2%; in assay [2], 114%; in assay [3] it was 105%; in assay [4] it was 95.3%; in assay [5], 109%; in assay [6], 94.2%. Besides, the figures for the growth in assay [7] and in assay [8] were 96.9% and 109%, respectively.
On to `O=C(O)c1ccc2c(c1)CCC2`, for which the growth in assay [1] is 106%; in assay [2], 96.6%; in assay [3], 115%; in assay [4], 108%; in assay [5], 100%; in assay [6], 105%. Moreover, the growth is 115% in assay [7] and 113% in assay [8].
`OC(c1cccc(-n2ccc(C(F)(F)F)n2)c1)c1cnccc1NC1CCCCCC1` (stereo not drawn): the growth in assay [1] was 22.6%; in assay [2], 82.5%; in assay [3], -77.4% (active); in assay [4], -86.4% (active); in assay [5], -14.4% (active); in assay [6] it was -79.4% (active). In addition, the values for the growth in assay [7] and in assay [8] were -88.8% (active) and -47.1% (active), respectively.
As to `Cc1cccc(NC(=O)N/C(N)=N/c2nc(C)c(C)s2)c1`, the growth in assay [1] is 40.1%; in assay [2] it was 70.3%; in assay [3], -28.5% (active); in assay [4] it was 25.7%; in assay [5], 27%; in assay [6] it was 33.5%. The growth in assay [7] was 63.7%; in assay [8], 23.4%.
As for `C=CCn1c(C)nc2cc(Nc3nc(N4CCCC4)nc4ccccc34)ccc21`, the growth in assay [1] was 105%; in assay [2] it was 96.9%; in assay [3], 92.4%; in assay [4] it was 75%; in assay [5] it was 61.9%; in assay [6], 19.6%. Moreover, the growth in assay [7] was 23.3%; in assay [8] it was 70.1%.
In the case of `O=S(=O)(Nc1cccc(Cl)c1)c1ccc(-c2cnc(C3CC3)o2)cc1`, the growth was 25% in assay [1]; 26.6% in assay [2]; -21.5% (active) in assay [3]; 11.3% in assay [4]; 14.2% in assay [5]; 15.3% in assay [6]. For the same compound, the growth in assay [7] was 46.3%; in assay [8], 20.8%.
In the case of `COc1cc2ncn3c(=O)c4c5c(sc4nc3c2cc1OC)CCCC5`, the growth was 100% in assay [1]; 99.9% in assay [2]; 92.5% in assay [3]; 90.1% in assay [4]; 91.4% in assay [5]; 95.5% in assay [6]. Besides, the growth in assay [7] was 102%; in assay [8], 97.4%.
As to `CCCCCCCCCOc1c(OC)cc(C2CC(=O)Nc3c2c(C)nn3-c2nc3ccccc3[nH]2)cc1OC` (stereo not drawn), the growth in assay [1] is -11% (active); in assay [2], -16.7% (active); in assay [3] it was -47.4% (active); in assay [4], -29.2% (active); in assay [5], 4.28% (active); in assay [6], 0.609% (active). Further, the growth was 10% in assay [7] and -53.1% (active) in assay [8].
With `CCOC(=O)c1c(/C=C/C(=O)O)nc2ccccc2c1/C=C/c1ccccc1`, the growth in assay [1] is 36.4%; in assay [2] it was 19.1%; in assay [3] it was 21.6%; in assay [4], 30.1%; in assay [5], 30.2%; in assay [6], 22.4%. Further, the values for the growth in assay [7] and in assay [8] were 35.1% and 19.7%, respectively.
Regarding `CCc1ccccc1NC(=O)/C(C#N)=C/c1ccc(OC)cc1`, the growth in assay [1] is 88.7%; in assay [2], 112%; in assay [3], 110%; in assay [4], 94.4%; in assay [5] it was 106%; in assay [6], 89.1%. For the same compound, the values for the growth in assay [7] and in assay [8] were 98.1% and 91.4%, respectively.
Take `COc1ccc(C2=Nc3c(N)ncnc3NC(c3ccc4c(c3)OCO4)C2)cc1` (stereo not drawn): the growth was 80.3% in assay [1]; 89% in assay [2]; 94.2% in assay [3]; 85.5% in assay [4]; 76.1% in assay [5]; 74.2% in assay [6]. Moreover, the growth is -6.86% (active) in assay [7] and 95.8% in assay [8].
In the case of `Cc1cc(Cl)ccc1Nc1nc(C(F)(F)F)ccc1C(=O)N/N=C/c1ccc(N(C)C)cc1`, the growth is 37% in assay [1]; 34.9% in assay [2]; 43.7% in assay [3]; 15.9% in assay [4]; 10.1% in assay [5]; 19.4% in assay [6]. Besides, the growth was -37.3% (active) in assay [7] and 26.9% in assay [8].
In the case of `N#Cc1c(N)nc(NCCO)nc1-c1ccc(F)cc1`, the growth in assay [1] is 79.7%; in assay [2], 98.6%; in assay [3], 104%; in assay [4], 99.8%; in assay [5] it was 97.3%; in assay [6], 93.7%. Further, the growth in assay [7] is 105%; in assay [8], 103%.
In the case of `C=C1C(=O)O[C@H]2[C@H]1CC/C(CNC(=O)/C=C/c1ccc(Cl)cc1Cl)=C\CC[C@@]1(C)O[C@@H]21`, the growth in assay [1] is -61.2% (active); in assay [2], -53.1% (active); in assay [3], 4.95% (active); in assay [4] it was -51.6% (active); in assay [5], -59.9% (active); in assay [6], -73.9% (active). Also, the growth in assay [7] was -93.3% (active); in assay [8] it was 20%.
In the case of `CCc1ccccc1-n1c(-c2ccc(Cl)cc2)cc(-c2ccc(OC)cc2)c(C#N)c1=O`, the growth was 92.3% in assay [1]; 154% in assay [2]; 89% in assay [3]; 104% in assay [4]; 85.6% in assay [5]; 94.6% in assay [6]. Further, the growth was 109% in assay [7] and 87.7% in assay [8].
Take `CCCCCCCC/C=C\CCCCCCCCOc1ccccc1CC(=O)NCC[N+](C)(C)C`: the growth in assay [1] is 94.4%; in assay [2], 77.4%; in assay [3], 95.6%; in assay [4] it was 69.5%; in assay [5] it was 73%; in assay [6] it was 65.8%. In addition, the growth in assay [7] is 33.7%; in assay [8] it was 36.4%.
Turning to `COc1ccc2[nH]c(O)c(/C=c3/cc4c(c(-c5ccc(F)c(OC)c5)n3)=Nc3ccccc3-4)c2c1`, the growth is 89.6% in assay [1]; 84.1% in assay [2]; 6.77% (active) in assay [3]; -23.2% (active) in assay [4]; 1.29% (active) in assay [5]; -91% (active) in assay [6]. Moreover, the results for the growth in assay [7] and in assay [8] were -0.339% (active) and 13.1%, respectively.
For the compound `Cc1ccc(/C=C/c2c(C(=O)/C=C/c3ccc(Cl)cc3)c(C)nc3ccccc23)cc1`, the growth was 1.89% (active) in assay [1]; -10.4% (active) in assay [2]; -47.5% (active) in assay [3]; -33.1% (active) in assay [4]; 12.8% in assay [5]; -59.6% (active) in assay [6]. The growth in assay [7] was -82.1% (active); in assay [8], -24.9% (active).
As to `CC(=O)C(C)Cc1cc2c(cc1C)C(C)(C)CCC2(C)C` (stereo not drawn), the growth in assay [1] was 80.2%; in assay [2], 95.5%; in assay [3] it was 104%; in assay [4], 102%; in assay [5], 91.8%; in assay [6] it was 95.1%. The values for the growth in assay [7] and in assay [8] were 102% and 105%, respectively.
Take `COc1cc(/C=C/C(=O)c2ccc(Nc3nc(Nc4ccc(F)cc4)nc(Nc4ccc(Cl)cc4)n3)cc2)cc(OC)c1OC`: the growth is 61.9% in assay [1]; 54.8% in assay [2]; 69.3% in assay [3]; 35.3% in assay [4]; 28.5% in assay [5]; 22.9% in assay [6]. Also, the results for the growth in assay [7] and in assay [8] were -1.48% (active) and 56%, respectively.
In the case of `COc1cc2c(cc1-c1c(C)noc1C)ncc1nc(C3CCCCC3)n(C3CCC(OC(F)F)CC3)c12` (stereo not drawn), the growth in assay [1] was -0.67% (active); in assay [2], 51.5%; in assay [3], 41.6%; in assay [4] it was 58.3%; in assay [5], 15.1%; in assay [6], 24.8%. In addition, the growth in assay [7] is 42.7%; in assay [8] it was 39.2%.
Turning to `COc1cc(-c2n/c(=C\c3c(O)[nH]c4ccc(Cl)cc34)cc3c2=Nc2ccccc2-3)cc(OC)c1OC`, the growth in assay [1] was 32.7%; in assay [2], 101%; in assay [3], 16.6%; in assay [4] it was -29.5% (active); in assay [5] it was 0.83% (active); in assay [6], -73.5% (active). Further, the growth in assay [7] was 44.6%; in assay [8], 2.53% (active).
`CN(C)c1ccc(-c2ccc3[nH]c(=O)nc(-c4ccccc4)c3c2)cn1`: the growth is 61% in assay [1]; 41.9% in assay [2]; -11.9% (active) in assay [3]; 24.5% in assay [4]; 25.9% in assay [5]; 16.4% in assay [6]. Further, the growth was 66.3% in assay [7] and 19.8% in assay [8].
With `O=C1/C(=C2/C=Nc3ccccc32)N(O)c2ccccc21`, the growth in assay [1] is 19.5%; in assay [2] it was 78.1%; in assay [3], -95.3% (active); in assay [4], 75.4%; in assay [5], 40.3%; in assay [6] it was 49.8%. Moreover, the growth in assay [7] was 113%; in assay [8] it was 73.1%.
As for `O=C(Nc1cccc2c(O)c(N=Nc3ccc(S(=O)(=O)Nc4nccs4)cc3)cc(N=Nc3ccc(S(=O)(=O)Nc4nccs4)cc3)c12)C(Cl)Cl`, the growth in assay [1] was 88.3%; in assay [2] it was 87.3%; in assay [3] it was 106%; in assay [4], 42%; in assay [5], 57.8%; in assay [6], 71.8%. For the same compound, the growth in assay [7] is 107%; in assay [8], 59%.
Consider `Cc1ccc(S(=O)(=O)NCC[C@@H]2C[C@H]2c2cc3ccccc3s2)cc1`, for which the growth was 77.9% in assay [1]; 102% in assay [2]; 104% in assay [3]; 103% in assay [4]; 93.7% in assay [5]; 93.8% in assay [6]. The growth in assay [7] was 106%; in assay [8] it was 96.1%.
With `Cc1cc(=O)[nH]c(N=Nc2c(O)[nH]c3ccccc23)n1`, the growth in assay [1] was 105%; in assay [2], 99.3%; in assay [3], 114%; in assay [4] it was 110%; in assay [5], 93.2%; in assay [6], 104%. Besides, the growth in assay [7] was 107%; in assay [8] it was 108%.

Source of the values: PubChem BioAssay (NCI).
